Data taken from the supplement of paper PMC10849652.
About 7,900 targets were measured; listed, in parts, are those with a hit and a random draw of the rest. About 0.6% of all pairs of compound and target were hits.

Tests used:
Assay in all cases: log2 fold change, soluble protein after heating vs DMSO (PISA); higher = thermal stabilisation; K562 cells, 10 uM, 30 min; active = over 0.2 and 3.5 SD of the protein, either way, in both replicates (recomputed)
[1] = compound: COC1=CC=C(C=C1)CN2C=CC3=C2C=C(C=C3)C(=O)NO
Procedure, shortened: (§1)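 Soluble protein was quantified by TMTpro 16plex LC-MS/MS after channel sums were equalised. It was obtained as the supernatant after 21,000xg for 90 min from pooled aliquots of K562 cells (2×10^6 cells/mL, 10 μM compound, 30 min) heated for 3 min across 48°C-58°C and extracted in PBS with 0.5% NP-40 at 4°C. Thermal stability values are relative to control samples and come from duplicates. They are given as log2 fold changes.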

filanesib = compound: CON(C)C(=O)N1N=C(c2cc(F)ccc2F)S[C@@]1(CCCN)c1ccccc1 [filanesib]
Procedure, shortened: as §1

zotarolimus = compound: CO[C@H]1C[C@@H]2CC[C@@H](C)[C@@](O)(O2)C(=O)C(=O)N2CCCC[C@H]2C(=O)O[C@H]([C@H](C)C[C@@H]2CC[C@H](n3cnnn3)[C@H](OC)C2)CC(=O)[C@H](C)/C=C(\C)[C@@H](O)[C@@H](OC)C(=O)[C@H](C)C[C@H](C)/C=C/C=C/C=C/1C [zotarolimus]
Procedure, shortened: as §1

idasanutlin = compound: COc1cc(C(=O)O)ccc1NC(=O)[C@@H]1N[C@@H](CC(C)(C)C)[C@](C#N)(c2ccc(Cl)cc2F)[C@H]1c1cccc(Cl)c1F [idasanutlin]
Procedure, shortened: as §1

alisertib = compound: COc1cc(Nc2ncc3c(n2)-c2ccc(Cl)cc2C(c2c(F)cccc2OC)=NC3)ccc1C(=O)O [alisertib]
Procedure, shortened: as §1

[2] = compound: COc1cc2nc(-c3cc(F)ccc3O)nc(N[C@@H]3CNC[C@H]3C(C)(C)O)c2cc1OC
Procedure, shortened: as §1

gefitinib = compound: COc1cc2ncnc(Nc3ccc(F)c(Cl)c3)c2cc1OCCCN1CCOCC1 [gefitinib]
Procedure, shortened: as §1

[3] = compound: COc1cccc2cc(-c3nc([C@H]4CC[C@H](C(=O)O)CC4)n4ncnc(N)c34)[nH]c12
Procedure, shortened: as §1

lapatinib = compound: CS(=O)(=O)CCNCc1ccc(-c2ccc3ncnc(Nc4ccc(OCc5cccc(F)c5)c(Cl)c4)c3c2)o1 [lapatinib]
Procedure, shortened: as §1

pictilisib = compound: CS(=O)(=O)N1CCN(Cc2cc3nc(-c4cccc5[nH]ncc45)nc(N4CCOCC4)c3s2)CC1 [pictilisib]
Procedure, shortened: as §1

Measured: log2 fold change

PTPN12 (UniProt Q05209)
Chain of UniProt Q05209 (Q05209 whole entry, looked up): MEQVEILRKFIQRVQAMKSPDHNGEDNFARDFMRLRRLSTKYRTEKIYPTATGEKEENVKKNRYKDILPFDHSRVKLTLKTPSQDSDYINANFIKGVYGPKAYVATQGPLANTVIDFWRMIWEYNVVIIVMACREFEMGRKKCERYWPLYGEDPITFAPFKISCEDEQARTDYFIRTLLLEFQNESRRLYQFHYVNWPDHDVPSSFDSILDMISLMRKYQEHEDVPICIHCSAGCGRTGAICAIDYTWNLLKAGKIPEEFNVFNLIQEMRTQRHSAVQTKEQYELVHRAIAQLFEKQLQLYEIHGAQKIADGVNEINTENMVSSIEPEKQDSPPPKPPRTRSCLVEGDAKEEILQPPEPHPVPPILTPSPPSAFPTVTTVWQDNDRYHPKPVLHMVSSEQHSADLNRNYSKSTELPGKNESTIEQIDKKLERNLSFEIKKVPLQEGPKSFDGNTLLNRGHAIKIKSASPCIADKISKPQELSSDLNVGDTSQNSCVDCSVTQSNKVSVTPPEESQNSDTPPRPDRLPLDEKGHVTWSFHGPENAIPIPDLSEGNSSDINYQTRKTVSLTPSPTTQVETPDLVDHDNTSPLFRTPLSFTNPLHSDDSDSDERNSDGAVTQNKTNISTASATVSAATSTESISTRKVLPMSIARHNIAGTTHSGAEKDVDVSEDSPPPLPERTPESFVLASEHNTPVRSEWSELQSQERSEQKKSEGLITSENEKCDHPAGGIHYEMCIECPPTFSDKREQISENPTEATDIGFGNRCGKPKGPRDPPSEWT
inactive: [1] -0.024 | filanesib 0.04 | zotarolimus 0.041 | idasanutlin -0.021 | alisertib -0.06 | [2] 0.053 | gefitinib 0.025 | [3] -0.132 | lapatinib 0.039 | pictilisib 0.012

PDS5A (UniProt Q29RF7)
inactive: [1] 0.076 | filanesib -0.316 | zotarolimus -0.137 | idasanutlin -0.012 | alisertib 0.067 | [2] 0.043 | gefitinib -0.125 | [3] -0.19 | lapatinib -0.072 | pictilisib -0.014

PMM2 (UniProt O15305)
inactive: [1] -0.054 | filanesib -0.014 | zotarolimus -0.01 | idasanutlin 0.011 | alisertib 0.009 | [2] 0.071 | gefitinib 0.016 | [3] 0.034 | lapatinib -0.088 | pictilisib -0.113

PSMD13 (UniProt Q9UNM6)
Chain of UniProt Q9UNM6 (Q9UNM6 whole entry, looked up): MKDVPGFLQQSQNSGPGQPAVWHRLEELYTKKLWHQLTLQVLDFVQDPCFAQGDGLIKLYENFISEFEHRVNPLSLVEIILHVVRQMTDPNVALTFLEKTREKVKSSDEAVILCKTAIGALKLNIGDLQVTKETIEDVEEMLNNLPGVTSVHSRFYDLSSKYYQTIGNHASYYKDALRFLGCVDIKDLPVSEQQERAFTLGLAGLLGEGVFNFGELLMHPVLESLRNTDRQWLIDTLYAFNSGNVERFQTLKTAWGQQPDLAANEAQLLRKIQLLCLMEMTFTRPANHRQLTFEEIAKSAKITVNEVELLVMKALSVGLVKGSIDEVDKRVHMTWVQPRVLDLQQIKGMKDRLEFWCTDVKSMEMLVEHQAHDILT
inactive: [1] -0.127 | filanesib 0.095 | zotarolimus 0.009 | idasanutlin -0.054 | alisertib -0.04 | [2] -0.025 | gefitinib -0.026 | [3] -0.05 | lapatinib 0.038 | pictilisib -0.01

POLA2 (UniProt Q14181)
inactive: [1] 0.086 | filanesib -0.001 | zotarolimus 0.015 | idasanutlin -0.02 | alisertib 0.005 | [2] 0.046 | gefitinib 0 | [3] -0.015 | lapatinib 0.018 | pictilisib 0.051

PRUNE1 (UniProt Q86TP1)
inactive: [1] -0.083 | filanesib -0.047 | zotarolimus 0.026 | idasanutlin 0.023 | alisertib 0.091 | [2] 0.059 | gefitinib 0.006 | [3] -0.007 | lapatinib -0.038 | pictilisib 0.072

PCYT1A (UniProt P49585)
inactive: [1] 0.006 | filanesib -0.005 | zotarolimus 0.035 | idasanutlin -0.015 | alisertib 0.025 | [2] -0.05 | gefitinib -0.012 | [3] -0.037 | lapatinib 0.018 | pictilisib 0.03

PSMC1 (UniProt P62191)
Chain of UniProt P62191 (P62191 whole entry, looked up): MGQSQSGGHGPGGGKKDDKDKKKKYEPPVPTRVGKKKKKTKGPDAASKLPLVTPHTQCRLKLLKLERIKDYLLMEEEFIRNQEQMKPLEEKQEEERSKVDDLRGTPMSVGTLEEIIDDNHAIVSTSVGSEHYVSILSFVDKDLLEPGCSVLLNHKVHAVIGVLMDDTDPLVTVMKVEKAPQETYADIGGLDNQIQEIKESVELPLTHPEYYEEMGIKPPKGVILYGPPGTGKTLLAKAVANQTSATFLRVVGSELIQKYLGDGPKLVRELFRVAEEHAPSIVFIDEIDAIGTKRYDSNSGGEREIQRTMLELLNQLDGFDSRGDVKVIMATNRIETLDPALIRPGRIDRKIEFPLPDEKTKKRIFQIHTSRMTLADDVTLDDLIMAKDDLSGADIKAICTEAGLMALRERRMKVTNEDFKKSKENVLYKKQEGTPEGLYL
inactive: [1] -0.062 | filanesib 0.03 | zotarolimus -0.013 | idasanutlin 0.009 | alisertib -0.049 | [2] -0.018 | gefitinib -0.05 | [3] -0.015 | lapatinib 0.054 | pictilisib -0.006

PDE4DIP isoform 4 (UniProt Q5VU43)
inactive: [1] 0.113 | filanesib -0.057 | zotarolimus -0.046 | idasanutlin 0.055 | alisertib -0.102 | [2] 0.024 | gefitinib 0.024 | [3] -0.022 | lapatinib -0.005 | pictilisib 0.042

PLA2G15 (UniProt Q8NCC3)
Chain of UniProt Q8NCC3 (Q8NCC3 whole entry, looked up): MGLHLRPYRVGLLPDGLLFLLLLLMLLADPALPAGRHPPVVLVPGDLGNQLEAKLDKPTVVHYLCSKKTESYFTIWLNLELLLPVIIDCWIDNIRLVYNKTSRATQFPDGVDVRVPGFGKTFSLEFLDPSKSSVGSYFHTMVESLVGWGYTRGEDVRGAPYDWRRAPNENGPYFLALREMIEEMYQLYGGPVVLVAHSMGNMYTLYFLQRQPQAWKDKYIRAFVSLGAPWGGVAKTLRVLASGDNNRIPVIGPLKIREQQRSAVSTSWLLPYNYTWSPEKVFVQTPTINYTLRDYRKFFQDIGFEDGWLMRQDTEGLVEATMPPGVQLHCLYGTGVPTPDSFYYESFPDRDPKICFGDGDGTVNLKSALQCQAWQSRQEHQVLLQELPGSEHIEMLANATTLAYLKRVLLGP
inactive: [1] -0.041 | filanesib -0.076 | zotarolimus -0.007 | idasanutlin 0.01 | alisertib 0.095 | [2] 0.03 | gefitinib 0.001 | [3] 0.056 | lapatinib -0.001 | pictilisib -0.01

PRPF3 (UniProt O43395)
inactive: [1] 0.18 | filanesib -0.038 | zotarolimus -0.048 | idasanutlin -0.029 | alisertib 0.031 | [2] -0.07 | gefitinib 0.06 | [3] 0.072 | lapatinib -0.02 | pictilisib -0.022

PSMC3 (UniProt P17980)
inactive: [1] -0.035 | filanesib 0.043 | zotarolimus 0.001 | idasanutlin 0.045 | alisertib -0.056 | [2] -0.015 | gefitinib -0.045 | [3] -0.038 | lapatinib 0.047 | pictilisib 0.013

PIGT (UniProt Q969N2)
Chain of UniProt Q969N2 (Q969N2 whole entry, looked up): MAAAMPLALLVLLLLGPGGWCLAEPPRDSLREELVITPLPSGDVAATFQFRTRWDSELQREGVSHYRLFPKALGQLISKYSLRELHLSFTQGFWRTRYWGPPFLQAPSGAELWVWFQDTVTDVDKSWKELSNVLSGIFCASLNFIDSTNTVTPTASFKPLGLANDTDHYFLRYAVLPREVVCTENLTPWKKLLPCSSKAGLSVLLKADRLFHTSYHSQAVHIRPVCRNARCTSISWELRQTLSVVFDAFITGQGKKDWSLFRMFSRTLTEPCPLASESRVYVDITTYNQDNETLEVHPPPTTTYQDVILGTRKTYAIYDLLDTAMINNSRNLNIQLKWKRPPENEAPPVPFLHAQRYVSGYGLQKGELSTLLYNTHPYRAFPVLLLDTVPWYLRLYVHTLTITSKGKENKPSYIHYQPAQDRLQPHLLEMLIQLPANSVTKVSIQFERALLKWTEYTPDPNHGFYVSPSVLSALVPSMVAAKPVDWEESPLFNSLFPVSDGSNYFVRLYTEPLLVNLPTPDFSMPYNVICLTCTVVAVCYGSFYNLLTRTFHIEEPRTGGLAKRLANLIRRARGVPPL
inactive: [1] -0.004 | filanesib 0 | zotarolimus 0.012 | idasanutlin -0.02 | alisertib -0.081 | [2] 0.046 | gefitinib -0.006 | [3] -0.013 | lapatinib 0.027 | pictilisib -0.007

PRIM2 (UniProt P49643)
inactive: [1] 0.044 | filanesib -0.139 | zotarolimus -0.132 | idasanutlin 0.03 | alisertib -0.042 | [2] 0.063 | gefitinib 0.069 | [3] -0.033 | lapatinib -0.005 | pictilisib 0.086

PDE2A (UniProt O00408)
inactive: [1] 0.172 | filanesib -0.118 | zotarolimus 0.001 | idasanutlin -0.089 | alisertib -0.053 | [2] 0.134 | gefitinib -0.004 | [3] 0.027 | lapatinib -0.014 | pictilisib 0.148

PARG (UniProt Q86W56)
inactive: [1] 0.065 | filanesib -0.057 | zotarolimus 0.048 | idasanutlin -0.093 | alisertib -0.114 | [2] 0.013 | gefitinib 0.023 | [3] 0.094 | lapatinib 0.013 | pictilisib -0.023

PPP1R14A (UniProt Q96A00)
Chain of UniProt Q96A00 (Q96A00 whole entry, looked up): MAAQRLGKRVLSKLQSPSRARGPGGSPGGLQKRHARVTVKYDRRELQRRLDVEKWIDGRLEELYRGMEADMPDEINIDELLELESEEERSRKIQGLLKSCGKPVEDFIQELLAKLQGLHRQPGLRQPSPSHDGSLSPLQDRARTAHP
inactive: [1] 0.016 | filanesib 0.031 | zotarolimus -0.028 | idasanutlin -0.013 | alisertib -0.041 | [2] 0.039 | gefitinib 0.012 | [3] -0.079 | lapatinib -0.057 | pictilisib 0.017

PDCD4 (UniProt Q53EL6)
inactive: [1] 0.055 | filanesib -0.153 | zotarolimus 0.251 | idasanutlin -0.161 | alisertib -0.025 | [2] 0.018 | gefitinib 0.057 | [3] 0.16 | lapatinib 0.032 | pictilisib 0.083

PSMD11 (UniProt O00231)
inactive: [1] 0.018 | filanesib -0.011 | zotarolimus 0.028 | idasanutlin 0.004 | alisertib -0.058 | [2] -0.052 | gefitinib -0.043 | [3] -0.071 | lapatinib 0.086 | pictilisib 0.003

PLK1 (UniProt P53350)
inactive: [1] 0.013 | filanesib 0.068 | zotarolimus -0.021 | idasanutlin 0.014 | alisertib 0.02 | [2] 0.092 | gefitinib -0.024 | [3] -0.133 | lapatinib 0.041 | pictilisib -0.072

PRKAB1 (UniProt Q9Y478)
inactive: [1] 0.024 | filanesib -0.022 | zotarolimus 0.07 | idasanutlin -0.223 | alisertib -0.105 | [2] -0.034 | gefitinib -0.024 | [3] 0.05 | lapatinib -0.049 | pictilisib -0.063

PSMD8 (UniProt P48556)
inactive: [1] -0.046 | filanesib 0.055 | zotarolimus -0.016 | idasanutlin 0.015 | alisertib -0.097 | [2] -0.038 | gefitinib -0.022 | [3] -0.061 | lapatinib 0.066 | pictilisib 0.097

PDCD6IP (UniProt Q8WUM4)
inactive: [1] 0.105 | filanesib -0.022 | zotarolimus 0.079 | idasanutlin -0.018 | alisertib 0.045 | [2] 0.022 | gefitinib 0.06 | [3] -0.118 | lapatinib -0.04 | pictilisib 0.009

PLD3 (UniProt Q8IV08)
inactive: [1] -0.027 | filanesib -0.131 | zotarolimus -0.006 | idasanutlin 0.001 | alisertib -0.139 | [2] 0.019 | gefitinib 0.008 | [3] 0.027 | lapatinib -0.025 | pictilisib 0.045

PPP2R5C isoform 5 (UniProt Q13362)
inactive: [1] 0.022 | filanesib -0.126 | zotarolimus 0.031 | idasanutlin -0.137 | alisertib -0.11 | [2] 0.082 | gefitinib -0.018 | [3] -0.012 | lapatinib 0 | pictilisib 0.111

RAB11FIP1 (UniProt Q6WKZ4)
Chain of UniProt Q6WKZ4 (Q6WKZ4 whole entry, looked up): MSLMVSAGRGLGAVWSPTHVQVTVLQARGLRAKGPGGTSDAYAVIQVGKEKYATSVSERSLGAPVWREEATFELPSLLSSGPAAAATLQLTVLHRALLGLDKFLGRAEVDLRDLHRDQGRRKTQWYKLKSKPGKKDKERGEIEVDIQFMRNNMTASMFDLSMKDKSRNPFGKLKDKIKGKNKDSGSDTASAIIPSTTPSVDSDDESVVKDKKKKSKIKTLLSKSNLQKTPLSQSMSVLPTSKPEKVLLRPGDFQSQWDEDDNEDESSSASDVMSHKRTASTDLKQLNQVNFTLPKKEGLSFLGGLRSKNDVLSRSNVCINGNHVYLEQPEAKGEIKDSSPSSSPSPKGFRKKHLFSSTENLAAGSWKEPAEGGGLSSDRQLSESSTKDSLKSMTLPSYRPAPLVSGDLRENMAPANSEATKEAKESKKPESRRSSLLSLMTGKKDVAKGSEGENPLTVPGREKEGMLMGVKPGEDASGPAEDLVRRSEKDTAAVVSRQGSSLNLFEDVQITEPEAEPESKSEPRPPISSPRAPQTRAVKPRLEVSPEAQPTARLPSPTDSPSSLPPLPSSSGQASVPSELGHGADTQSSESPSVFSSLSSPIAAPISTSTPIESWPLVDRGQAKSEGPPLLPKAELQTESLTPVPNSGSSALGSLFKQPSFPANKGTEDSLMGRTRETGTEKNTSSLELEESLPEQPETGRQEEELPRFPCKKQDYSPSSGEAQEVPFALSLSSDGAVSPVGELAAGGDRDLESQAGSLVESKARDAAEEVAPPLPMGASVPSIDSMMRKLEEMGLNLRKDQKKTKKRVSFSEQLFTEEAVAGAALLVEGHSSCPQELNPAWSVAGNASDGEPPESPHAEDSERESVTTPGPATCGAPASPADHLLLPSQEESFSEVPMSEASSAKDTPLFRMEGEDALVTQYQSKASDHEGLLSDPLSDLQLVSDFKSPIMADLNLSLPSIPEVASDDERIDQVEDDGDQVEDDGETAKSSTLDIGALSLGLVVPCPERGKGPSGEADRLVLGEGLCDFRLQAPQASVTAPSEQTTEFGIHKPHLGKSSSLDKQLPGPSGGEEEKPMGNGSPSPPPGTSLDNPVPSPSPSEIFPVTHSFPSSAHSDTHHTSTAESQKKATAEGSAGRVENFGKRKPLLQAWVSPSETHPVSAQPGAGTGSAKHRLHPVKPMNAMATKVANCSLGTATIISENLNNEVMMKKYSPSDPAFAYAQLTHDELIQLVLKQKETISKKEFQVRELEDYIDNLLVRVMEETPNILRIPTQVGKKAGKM
inactive: [1] -0.024 | filanesib 0.004 | zotarolimus 0 | idasanutlin -0.015 | alisertib 0.368 | [2] -0.03 | gefitinib -0.009 | [3] 0.007 | lapatinib 0.01 | pictilisib -0.107

PRPF4B (UniProt Q13523)
Chain of UniProt Q13523 (Q13523 whole entry, looked up): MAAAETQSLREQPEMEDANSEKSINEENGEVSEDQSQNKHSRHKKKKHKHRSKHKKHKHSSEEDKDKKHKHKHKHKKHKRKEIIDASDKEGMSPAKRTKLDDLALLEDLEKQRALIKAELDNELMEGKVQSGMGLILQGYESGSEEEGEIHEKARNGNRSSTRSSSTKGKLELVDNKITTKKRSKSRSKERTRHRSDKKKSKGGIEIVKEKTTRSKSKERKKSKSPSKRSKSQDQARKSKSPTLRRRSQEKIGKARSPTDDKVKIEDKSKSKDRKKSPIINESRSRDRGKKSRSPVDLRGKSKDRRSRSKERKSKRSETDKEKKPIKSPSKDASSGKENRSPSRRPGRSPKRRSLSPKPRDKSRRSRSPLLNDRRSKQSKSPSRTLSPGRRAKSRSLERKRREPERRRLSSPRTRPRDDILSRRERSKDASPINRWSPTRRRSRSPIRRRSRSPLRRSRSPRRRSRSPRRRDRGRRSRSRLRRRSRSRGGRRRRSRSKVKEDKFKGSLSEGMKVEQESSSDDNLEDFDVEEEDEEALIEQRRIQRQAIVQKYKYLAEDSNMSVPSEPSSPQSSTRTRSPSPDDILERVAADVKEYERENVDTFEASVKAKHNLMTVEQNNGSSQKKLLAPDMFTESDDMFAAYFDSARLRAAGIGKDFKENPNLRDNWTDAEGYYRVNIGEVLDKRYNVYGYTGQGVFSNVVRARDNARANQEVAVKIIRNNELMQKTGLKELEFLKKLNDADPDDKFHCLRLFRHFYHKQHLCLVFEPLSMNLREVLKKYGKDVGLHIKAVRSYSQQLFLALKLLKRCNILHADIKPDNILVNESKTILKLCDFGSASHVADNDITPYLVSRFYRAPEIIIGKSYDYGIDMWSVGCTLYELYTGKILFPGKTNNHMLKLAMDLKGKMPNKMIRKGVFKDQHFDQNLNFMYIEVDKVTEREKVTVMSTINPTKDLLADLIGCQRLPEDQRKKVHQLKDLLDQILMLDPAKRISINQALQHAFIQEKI
inactive: [1] -0.024 | filanesib 0.253 | zotarolimus 0.187 | idasanutlin 0.164 | alisertib -0.047 | [2] -0.1 | gefitinib -0.023 | [3] 0.003 | lapatinib 0.19 | pictilisib 0.097

PRPF31 (UniProt Q8WWY3)
inactive: [1] 0.07 | filanesib 0.006 | zotarolimus -0.028 | idasanutlin -0.053 | alisertib 0.081 | [2] -0.393 | gefitinib 0.003 | [3] 0.024 | lapatinib 0.061 | pictilisib 0.139

PTK2B (UniProt Q14289)
inactive: [1] 0.083 | filanesib -0.077 | zotarolimus 0.019 | idasanutlin 0.026 | alisertib 0.064 | [2] 0.345 | gefitinib -0.011 | [3] -0.057 | lapatinib -0.022 | pictilisib 0.117
